We go through 39 compounds from PubChem BioAssay (NCI).

Compounds without any hit were thinned out: in the full panel of roughly 83,000, 20% have a hit.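 96-well plates, one dose, 48 hours. Percent growth reported; active if below 10.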 Calls of active or inactive are those of the source.

The first test concerns IGROV1 ovarian. Kind of test: NCI-60 one-dose screen, 48 h (100 = growth as untreated, 0 = no growth, -100 = all killed). Conditions: 10 µM unless noted.
Turning to `COc1cc2c3c(c4c5ccccc5[nH]c4c2c(OC)c1OC)C(=O)N(O)C3=O`, the growth is 9.03% (active).

With `Clc1cc(Cl)cc(Nc2ccc3c(OCCCN4CCOCC4)cccc3n2)c1`, the growth was 72.9% (inactive).

Turning to `C/C(=N/NC(N)=S)C(=O)O`, the growth was 56.7% (inactive).

Turning to `CCCCC[C@H]1C/C=C2/C(=O)C(Cl)=C[C@@H]2C/C=C\CCCC(=O)O1`, the growth is -61% (active).

As for `Cn1c2ccccc2c2c3c(c4c5cccnc5[nH]c4c21)C(=O)N(O)C3=O`, the growth was 45.1% (inactive).

Turning to `O=C1CN(c2ccccc2)C(=O)C1C(=O)Nc1ccc(Cl)c(Cl)c1` (stereo unspecified), the growth was 20.9% [100 µM] (inactive).

In the case of `CCc1cccc(CC)c1NC(=O)c1sc2nc3c(cc2c1N)CCCC3`, the growth is 64.5% (inactive).

In the case of `Cc1cccc2c1NC(=O)[C@@]21[C@H](C(=O)c2ccccc2)[C@]2(C(=O)Nc3ccccc32)[C@H]2CCCN21`, the growth is 43% [100 µM] (inactive).

`C[C@H]1OC(=O)/C=C/[C@@H](O)[C@@H](O)CCCCCCCC[C@@H]1O`: the growth is 103% (inactive).

Consider `COc1cccc(-c2nn(-c3ccccc3)cc2-c2ccnc(NCCNS(=O)(=O)c3cccc(F)c3)c2)c1`, for which the growth was 38% (inactive).

`CCCC(=O)N1CCCCC1CC` (stereo unspecified): the growth was 120% (inactive).

As for `CC(=O)O[C@@H]1CCN2C(=O)N(C)c3ccccc3[C@@H]2C1`, the growth was 105% (inactive).

As for `O=C(/C=C\c1ccc2c(c1)OCO2)/C=C/c1ccc2c(c1)OCO2`, the growth is 88.9% (inactive).

For `O=C1NC(c2ccc(Cl)c(Cl)c2)=C/C1=C\c1ccccc1`, the growth is 59.2% (inactive).

With `O=C1C=Cc2ncccc2C1=O`, the growth was 105% (inactive).

In the case of `COc1ccc(C2C(C#N)=C(N)Oc3c2sc2c(F)cccc32)cc1` (stereo unspecified), the growth was 30.6% (inactive).

Take `COC(=O)[C@]12CC[C@@H](C)[C@H](C)[C@@H]1C1=CC[C@@H]3[C@@]4(C)C(c5ncon5)=C[C@@](C)(CO)C4=CC[C@@]3(C)[C@]1(C)CC2`: the growth is -10.8% (active).

Turning to `Cc1cc2nc3c4cc(Cl)ccc4n(CCN(C)C)c3nc2cc1C`, the growth was 4.29% (active).

For `COc1cc2c(cc1-c1c(C)noc1C)ncc1nc(C3CC3)n([C@H](C)COC(F)F)c12`, the growth was 58.6% (inactive).

In the case of `CCCCC[C@H]1CC=C2C(=O)C(Cl)=C[C@@H]2CC=CCCCC(=O)O[C@@H](CCCCC)CC=C2C(=O)C(Cl)=C[C@@H]2CC=CCCCC(=O)O[C@@H](CCCCC)CC=C2C(=O)C(Cl)=C[C@@H]2CC=CCCCC(=O)O1`, the growth was 36% [8 µM] (inactive).

Take `NC(=O)[C@@H]1CC2CCC1C2` (stereo partly specified): the growth is 110% (inactive).

For the compound `C=C(C)[C@@H]1CC[C@]2(C=O)CC[C@]3(C)[C@H](CC[C@@H]4[C@@]5(C)C/C(=C/c6cccnc6)C(=O)C(C)(C)[C@@H]5CC[C@]43C)[C@@H]12`, the growth is -31.2% (active).

In the case of `Cc1cc(N(CCNc2ccnc3cc(Cl)ccc23)Cc2ccco2)nc(Cl)n1`, the growth is -72.1% (active).

In the case of `CN(C)c1ccc(N)c2ccccc12`, the growth was 65.1% (inactive).

Regarding `CSc1ccc(N(C)c2nc(C)nc3c2CCC3)cc1`, the growth was 31.3% (inactive).

As to `C=C(C)[C@@H]1CC[C@]2(C(=O)NNC(=O)c3cccnc3)CC[C@]3(C)[C@H](CC[C@@H]4[C@@]5(C)CCCNC(C)(C)[C@@H]5CC[C@]43C)[C@@H]12`, the growth is 91% (inactive).

The subject of a further test is OVCAR-3 ovarian. The test is described as above. Conditions: 10 µM unless noted.
On to `O=C1c2ccccc2C(=Cc2ccccc2)c2ccccc21`, for which the growth was -36.5% (active).

Turning to `N#CC1=C(N)Oc2c(sc3c(F)cccc23)C1c1ccc(Cl)cc1` (stereo unspecified), the growth is 6.16% (active).

On to `O=C(Nc1ccc(/C=C2\SC(=O)N(Cc3ccc(OC(F)(F)F)cc3)C2=O)cc1)c1ccc(Cl)c([N+](=O)[O-])c1`, for which the growth is 48.2% (inactive).

In the case of `C[C@@H](C(=O)O)c1ccc2c3cc(Cl)ccc3n(Cc3cc(=O)oc4ccc(Cl)cc34)c2c1`, the growth is 98.7% (inactive).

Turning to `Cn1c(=O)c2c(nc(Br)n2CC(=O)Nc2ccc(F)cc2)n(C)c1=O`, the growth was 114% (inactive).

Consider `COC(=O)C(N)CSC(c1ccccc1)(c1ccccc1)c1ccccc1` (stereo unspecified), for which the growth is 20.7% (inactive).

For the compound `NS(=O)(=O)c1ccc(CCNC(=O)/C=C/c2ccc(Cl)cc2)cc1`, the growth is 105% (inactive).

Take `C[C@H]1[C@H]2C3=CC[C@@H]4[C@@]5(C)C/C(=C/c6ccco6)C(=O)C(C)(C)[C@@H]5CC[C@@]4(C)[C@]3(C)CC[C@@]2(C(=O)N2CCOCC2)CC[C@@H]1C`: the growth was 55.6% (inactive).

As for `COC1=C(Br)C(=O)C(OC)=C(Br)C1=O`, the growth was 91% (inactive).

With `Cn1cc(-c2csc(-c3cn(CCN)c4ccc(F)cc34)n2)c2cccnc21`, the growth was 84.1% (inactive).

On to `O=C1/C(=C\c2ccco2)SC(=S)N1CCc1ccc(O)cc1`, for which the growth is 105% (inactive).

Take `COc1cccc(-c2nn(-c3ccccc3)cc2-c2ccnc(NCCNS(=O)(=O)c3ccccc3)c2)c1`: the growth is 42.6% (inactive).

Turning to `C[C@]12CC[C@@H]3c4ccc(O)cc4CC[C@H]3[C@@H]1C[C@H](O)[C@@H]2O`, the growth was 90.3% (inactive).

Take `COc1cc2c3c(c4c5ccccc5[nH]c4c2c(OC)c1OC)C(=O)N(O)C3=O`: the growth was 49.5% (inactive).

Consider `C/C(=N/NC(N)=S)C(=O)O`, for which the growth is 77% (inactive).

`CCCCC[C@H]1C/C=C2/C(=O)C(Cl)=C[C@@H]2C/C=C\CCCC(=O)O1`: the growth was -89.5% (active).

With `Cn1c2ccccc2c2c3c(c4c5cccnc5[nH]c4c21)C(=O)N(O)C3=O`, the growth was 54.7% (inactive).

As to `O=C1CN(c2ccccc2)C(=O)C1C(=O)Nc1ccc(Cl)c(Cl)c1` (stereo unspecified), the growth was 39.3% [100 µM] (inactive).

Turning to `CCc1cccc(CC)c1NC(=O)c1sc2nc3c(cc2c1N)CCCC3`, the growth is 54.6% (inactive).

As to `C[C@H]1OC(=O)/C=C/[C@@H](O)[C@@H](O)CCCCCCCC[C@@H]1O`, the growth was 109% (inactive).

`COc1cccc(-c2nn(-c3ccccc3)cc2-c2ccnc(NCCNS(=O)(=O)c3cccc(F)c3)c2)c1`: the growth is 40.4% (inactive).

For `CCCC(=O)N1CCCCC1CC` (stereo unspecified), the growth is 105% (inactive).

With `CC(=O)O[C@@H]1CCN2C(=O)N(C)c3ccccc3[C@@H]2C1`, the growth is 122% (inactive).

For `O=C(/C=C\c1ccc2c(c1)OCO2)/C=C/c1ccc2c(c1)OCO2`, the growth was 69.5% (inactive).

As to `O=C1C=Cc2ncccc2C1=O`, the growth was 64.4% (inactive).

`COc1ccc(C2C(C#N)=C(N)Oc3c2sc2c(F)cccc32)cc1` (stereo unspecified): the growth was -4.86% (active).

On to `COC(=O)[C@]12CC[C@@H](C)[C@H](C)[C@@H]1C1=CC[C@@H]3[C@@]4(C)C(c5ncon5)=C[C@@](C)(CO)C4=CC[C@@]3(C)[C@]1(C)CC2`, for which the growth is -86.8% (active).

`Cc1cc2nc3c4cc(Cl)ccc4n(CCN(C)C)c3nc2cc1C`: the growth is 32.9% (inactive).

Take `COc1cc2c(cc1-c1c(C)noc1C)ncc1nc(C3CC3)n([C@H](C)COC(F)F)c12`: the growth is 42% (inactive).

For `CCCCC[C@H]1CC=C2C(=O)C(Cl)=C[C@@H]2CC=CCCCC(=O)O[C@@H](CCCCC)CC=C2C(=O)C(Cl)=C[C@@H]2CC=CCCCC(=O)O[C@@H](CCCCC)CC=C2C(=O)C(Cl)=C[C@@H]2CC=CCCCC(=O)O1`, the growth is 17.3% [8 µM] (inactive).

As to `NC(=O)[C@@H]1CC2CCC1C2` (stereo partly specified), the growth is 93.4% (inactive).

For `C=C(C)[C@@H]1CC[C@]2(C=O)CC[C@]3(C)[C@H](CC[C@@H]4[C@@]5(C)C/C(=C/c6cccnc6)C(=O)C(C)(C)[C@@H]5CC[C@]43C)[C@@H]12`, the growth was 74.3% (inactive).

Take `CN(C)c1ccc(N)c2ccccc12`: the growth is -15.6% (active).

On to `CSc1ccc(N(C)c2nc(C)nc3c2CCC3)cc1`, for which the growth is 5.43% (active).

In the case of `C=C(C)[C@@H]1CC[C@]2(C(=O)NNC(=O)c3cccnc3)CC[C@]3(C)[C@H](CC[C@@H]4[C@@]5(C)CCCNC(C)(C)[C@@H]5CC[C@]43C)[C@@H]12`, the growth is 81.2% (inactive).
